For the test, the target named is Serine protease Rv3671c (Mycobacterium tuberculosis (strain ATCC 25618 / H37Rv)) (UniProt P9WHR9). Nature of the test: M. tuberculosis Rv3671c protease inhibition confirmation – biochemical, fluorescence polarization, M. tuberculosis H37Rv (AID 2761). As to conditions: at 5.96 µM; stronger effect = higher value.

We go through two molecules from PubChem BioAssay AID2761 (The Scripps Research Institute Molecular Screening Center, 2010).

The list shows a part of the results. Unmarked numbers belong to inactive results. Activity calls are given as the source filed them. No stated cut-off is given here; in the data, active means inhibition above about 38%; inactive means the rest.

Chain of Serine protease Rv3671c (Mycobacterium tuberculosis (strain ATCC 25618 / H37Rv)) (P9WHR9 whole entry, looked up): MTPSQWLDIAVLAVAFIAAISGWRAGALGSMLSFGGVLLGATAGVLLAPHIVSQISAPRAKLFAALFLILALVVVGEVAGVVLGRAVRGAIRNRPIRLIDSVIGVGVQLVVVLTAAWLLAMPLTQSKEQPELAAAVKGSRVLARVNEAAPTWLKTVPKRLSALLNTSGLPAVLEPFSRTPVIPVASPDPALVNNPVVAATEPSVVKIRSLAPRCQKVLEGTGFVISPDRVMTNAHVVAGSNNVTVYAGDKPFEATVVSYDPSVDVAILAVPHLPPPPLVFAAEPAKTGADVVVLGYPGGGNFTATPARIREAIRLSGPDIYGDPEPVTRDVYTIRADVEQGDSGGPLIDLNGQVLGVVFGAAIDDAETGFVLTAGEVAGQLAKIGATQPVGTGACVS

With `COCCOC(=O)c1sc(=S)n(CCOC)c1N`, the inhibition is 28.9%.

As to `c1ccc2[nH]c(-c3nc4ccccc4[nH]3)nc2c1`, the inhibition is 66.6% (active).
